Most compounds without a hit are left out; they make up all but 7.5% or so of the library.
FLuc counter: inhibits or activates purified firefly luciferase, miR-21 counter-screen | purified FLuc, Km substrates, luminescence inhibition | Potency, µM (highest dose often 57.5 µM), hits mostly inhibitors | hit rate 6.9% among 360,000 | AID 588342; also: nearly all actives have a fitted effect of over 55% in size
Target sequence (P08659 whole entry, looked up): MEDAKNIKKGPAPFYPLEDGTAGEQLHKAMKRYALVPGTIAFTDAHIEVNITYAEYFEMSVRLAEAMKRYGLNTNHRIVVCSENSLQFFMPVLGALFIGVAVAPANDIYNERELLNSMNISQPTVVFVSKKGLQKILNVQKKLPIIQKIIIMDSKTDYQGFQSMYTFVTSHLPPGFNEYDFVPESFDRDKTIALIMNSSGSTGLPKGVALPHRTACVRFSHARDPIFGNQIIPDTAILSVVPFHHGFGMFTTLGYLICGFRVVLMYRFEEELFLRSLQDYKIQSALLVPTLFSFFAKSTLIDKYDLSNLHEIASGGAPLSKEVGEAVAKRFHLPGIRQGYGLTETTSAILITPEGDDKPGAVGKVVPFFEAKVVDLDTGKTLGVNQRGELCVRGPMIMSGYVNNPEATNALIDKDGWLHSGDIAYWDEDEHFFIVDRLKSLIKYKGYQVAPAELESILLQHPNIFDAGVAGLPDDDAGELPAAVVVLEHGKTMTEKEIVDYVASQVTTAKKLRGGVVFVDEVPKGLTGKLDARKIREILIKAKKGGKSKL
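Purified P. pyralis luciferase (10nM final) with 10uM D-luciferin and 10uM ATP (Km levels) in 50mM Tris acetate pH 7.5, 10mM Mg acetate, 0.01% Tween-20, 0.05% BSA; qHTS 6-point titration, ~60 µM downward; luminescence read.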
Rab9 prom act: activates the Rab9 promoter; Huh7 Rab9 promoter-luciferase reporter, luminescence, 24 h; Potency, µM (doses to about 9.22 µM), usual class: activators; hit rate 2.8% among 320,000; also: nearly all actives have a fitted effect of over 60% in size
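Stable Rab9-luc Huh7, 1500 cells/well, 2 h settle; cmpd in DMSO, 24 h, 37 °C/5% CO2; luciferase reagent 10 min RT; luminescence.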
Luc counter: Kinase-Glo luciferase inhibition (counter-screen); Q27757; Kinase-Glo luciferase, ATP luminescence, 8 min; Potency, µM (titrated, usually from 38.3 µM), actives largely listed as inhibitors; hit rate 0.28% among 200,000; also: nearly all actives have a fitted effect of over 60% in size
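Kinase-Glo luciferase light output from ATP and luciferin was measured with 10 uM ATP, within the enzyme's linear range. Buffer: 50 mM imidazole pH 7.2, 50 mM KCl, 7 mM MgCl2, 0.01% Tween 20, 0.05% BSA; luminescence read after 8 min at ambient temperature.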
NPC1 promoter act: NPC1 promoter activation; hit rate 2.4% among 320,000; Potency, µM (doses to about 9.22 µM), actives largely listed as activators; Huh7 NPC1 promoter luciferase reporter, 24 h; AID 485313; also: nearly all actives have a fitted effect of over 60% in size
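Readout is luciferase luminescence, reflecting NPC1 promoter activation in stably transfected Huh7 cells after 24 h compound exposure at 37 °C in reduced-serum medium with 10% FBS.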
SMN2 splice enh: increases expression of the SMN2 splice variant. AID 1458. hit rate 2.8% among 210,000. Potency, µM (series often up to 46.1 µM), most hits filed as activators. HEK293 SMN2-luciferase splicing reporter, luminescence, 30-36 h; also: nearly all actives have a fitted effect of over 55% in size
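qHTS luciferase splicing reporter: luminescence rises when SMN2 exon 7 is included in transfected HEK293 cells. Compound exposure lasted 30-36 h at 37C, with 4.5 mM final sodium butyrate as control, followed by a ONE-Glo read.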
ELG1 genotox: induces genotoxicity in HEK293T cells with luciferase-tagged ELG1; HEK293T ELG1-luciferase reporter, luminescence, 16 h; Potency, µM (doses to about 46 µM), usual class: activators; hit rate 1.3% among 330,000; also: nearly all actives have a fitted effect of over 60% in size
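ELG1-luciferase HEK293T cells, 2,000/well; compound pinned in; 16 hr, 37 °C, 5% CO2; ONE-Glo, 30 min RT; luminescence on CCD imager.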
Of the large screens only hits and unclear results are named; the others gave an inactive call. Calls follow the shape of the dose curve; as a rule, active = well fitted curve in the direction sought with a large enough effect; inconclusive = small, poorly fitted or top-dose-only effect, or another doubt; inactive = no such curve, though single readings can be large; an effect the other way counts as inactive or inconclusive.

Cc1occc1C(=O)Nc1nnc(-c2cccs2)s1	FLuc counter inconclusive, Rab9 prom act 3.2µM, NPC1 promoter act inconclusive, SMN2 splice enh 3.5µM, ELG1 genotox inconclusive
CC(C)(C)c1ccc(-c2nc3n(c(=O)c2C#N)CCS3)cc1	none
Fc1ccc(-c2csc(N3CCOCC3)n2)cc1	FLuc counter 21µM, Rab9 prom act 2.5µM, NPC1 promoter act 4µM (no result: Luc counter, SMN2 splice enh)
CC(=O)Nc1nccc(-c2cc(-c3ccccc3)no2)n1	FLuc counter inconclusive, Rab9 prom act 2.2µM, NPC1 promoter act 3.5µM, ELG1 genotox inconclusive (no result: Luc counter, SMN2 splice enh)
Cc1ccc(CSc2nnc(SCC(=O)N/N=C/c3ccccc3OCC(=O)O)s2)cc1	FLuc counter 1.51µM (no result: Luc counter, SMN2 splice enh)
COc1ccc(S(=O)(=O)N2CCC(C(=O)NCCCc3ccccc3)CC2)cc1	none (no result: Luc counter, SMN2 splice enh)
COc1ccc(C(=O)N=c2nc3ccccn3s2)cc1	FLuc counter 0.095µM, Rab9 prom act 0.25µM, Luc counter 7.9µM, NPC1 promoter act 0.13µM, ELG1 genotox 0.37µM (no result: SMN2 splice enh)
CC(C)CC(=O)Nc1ccc(Nc2ccccc2)cc1	FLuc counter 19µM
CC(C)CCNC(=O)c1cccc(-n2cnc3cccnc32)c1	none (no result: Rab9 prom act, Luc counter, NPC1 promoter act, SMN2 splice enh, ELG1 genotox)
CCOc1cc(C2NN=C(c3ccccc3)S2)ccc1OCc1ccccc1Cl (configuration not stated)	FLuc counter 7.6µM, Rab9 prom act inconclusive, NPC1 promoter act inconclusive, ELG1 genotox inconclusive
Cc1ccc(N(C)C)cc1	none (no result: FLuc counter, Rab9 prom act, Luc counter, NPC1 promoter act, ELG1 genotox)
O=C(N/N=C/c1ccc2c(c1)OCO2)c1ccc(NS(=O)(=O)c2cccs2)cc1	FLuc counter 9.5µM
O=C(CCn1cnc2onc(-c3ccc(F)cc3)c2c1=O)Nc1ccc(F)c(Cl)c1	none (no result: Rab9 prom act, Luc counter, NPC1 promoter act, SMN2 splice enh, ELG1 genotox)
O=C(Nc1ccccc1)Nc1nnc(-c2cccs2)s1	Rab9 prom act inconclusive, NPC1 promoter act inconclusive, SMN2 splice enh inconclusive
COC(=O)c1c(Oc2ccc(Br)cc2)nnc(-c2ccccc2)c1-c1ccccc1	none (no result: Rab9 prom act, Luc counter, NPC1 promoter act, ELG1 genotox)
CCOC(=O)CNC(=O)N1CCc2ccc(NC(=O)c3ccccc3Cl)cc2C1	FLuc counter inconclusive (no result: Luc counter, SMN2 splice enh)
N#CC1=C(N)Oc2n[nH]c(-c3ccccc3)c2C1c1cccnc1 (configuration not stated)	SMN2 splice enh 3.55µM
Cc1ccccc1NC(=O)CSc1nnc(NC(=O)c2ccco2)s1	FLuc counter 27µM (no result: Luc counter, SMN2 splice enh)
CC(C)c1ccc(NC2(C#N)C(=O)Nc3ccccc32)cc1 (configuration not stated)	FLuc counter inconclusive
O=C1CC(c2ccc3c(c2)OCO3)c2cc(O)ccc2O1 (configuration not stated)	none (no result: FLuc counter, Rab9 prom act, NPC1 promoter act, SMN2 splice enh, ELG1 genotox)
O=C(/C=C/c1ccccc1Cl)Nc1cccc(S(=O)(=O)NC2=NCCCCC2)c1	FLuc counter 1.2µM, Rab9 prom act inconclusive, NPC1 promoter act inconclusive, SMN2 splice enh 14µM
CCCCOC(=O)c1ccc(NC(=O)c2cnc3ccc(C)cn3c2=O)cc1	none (no result: Rab9 prom act, Luc counter, NPC1 promoter act, ELG1 genotox)
CC(C)c1cc(C(=O)Nc2cc(Cl)ccc2O)no1	FLuc counter 7.6µM, Rab9 prom act 1.6µM, NPC1 promoter act 2.8µM, SMN2 splice enh 13µM, ELG1 genotox inconclusive
O=C(Nc1cccc(-c2cn3c(n2)SCC3)c1)c1ccc2ccccc2n1	FLuc counter 3µM, Rab9 prom act 0.4µM, NPC1 promoter act 0.28µM, SMN2 splice enh 13µM, ELG1 genotox inconclusive
O=C(O)[C@H]1CN(C/C=C/P(=O)(O)O)CCN1	none (no result: FLuc counter, Rab9 prom act, NPC1 promoter act, ELG1 genotox)
O=C(NCCc1ccccc1)c1noc2c1CCCCC2	FLuc counter 8.5µM, Rab9 prom act 3.5µM, NPC1 promoter act 2.5µM, SMN2 splice enh inconclusive, ELG1 genotox inconclusive
CC(C)C(=O)Nc1ccc(Nc2ccccc2)cc1	FLuc counter 19µM
CC1(C)CSC(=NCc2ccccc2)N1C(=O)c1cccc([N+](=O)[O-])c1	none
COC(=O)Cn1nnc2c(cnn2-c2ccccc2)c1=O	none (no result: SMN2 splice enh)
COc1ccc(C2=NN(c3nc(C(=O)O)cs3)C(O)(C(F)(F)F)C2)c(OC)c1 (configuration not stated)	FLuc counter 10.7µM
CCCCOc1ccc(-c2nc(-c3cccnc3)no2)cc1	FLuc counter 4.26µM, Rab9 prom act 2µM, NPC1 promoter act 3.55µM, SMN2 splice enh 12.6µM, ELG1 genotox 6.51µM
COc1ccc(-c2nnc(SCc3csc(N)n3)n2C)cc1	none (no result: Luc counter, SMN2 splice enh)
CCOc1ccc(-c2nc(-c3cccnc3)no2)cc1	FLuc counter 0.953µM, Rab9 prom act 0.562µM, NPC1 promoter act 0.631µM, SMN2 splice enh 1µM, ELG1 genotox inconclusive
Cc1ccc(O)c(NC(=S)NC(=O)c2ccccc2Cl)c1	FLuc counter 17µM, SMN2 splice enh inconclusive
CC1CC(C)CN(C(=O)Cn2cc(C=O)c3ccccc32)C1 (configuration not stated)	none
O=C(CSc1nnc(SCc2ccccc2)s1)N/N=C/c1ccc(Cl)cc1Cl	none
Cn1nc(-c2ccccc2)c(-c2ccccc2)c(C(=O)Nc2ccccc2C(N)=O)c1=O	none (no result: Rab9 prom act, Luc counter, NPC1 promoter act, ELG1 genotox)
CCN(CC)c1ccc(/C=N/n2c(C)nc3ccccc3c2=O)cc1	FLuc counter inconclusive (no result: Luc counter, SMN2 splice enh)

From PubChem BioAssay
